{"source": "PubChem BioAssay (NCI)", "note": "About 83,000 compounds went through this panel and 20% of them were active in at least one assay; those are over-represented in the sample as a whole.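 Results are percent growth after 48 hours of single-concentration exposure. 100 means growth as in untreated cells, lower positive values show inhibition; negative values down to -100 show cell death.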 A number with no mark means an inactive call. Calls of active or inactive are those of the source. Rule for the calls: active = growth percent below 10; inactive = the rest."}
{"tested_on": "SK-MEL-28 melanoma", "test": "NCI-60 one-dose screen, 48 h (100 = growth as untreated, 0 = no growth, -100 = all killed)", "settings": "10 µM unless noted"}
{"smiles": "O=[N+]([O-])c1cnc(Sc2ccncn2)c([N+](=O)[O-])c1", "growth": "98.3%"}
{"smiles": "O=C(Nc1cccc2ccccc12)c1cc2c(cc1Br)OCO2", "growth": "119%"}
{"smiles": "CCCCCCCCCCC[C@@H](C[C@H]1OC(=O)[C@H]1CCCCCC)OC(=O)[C@@H](CC(C)C)NC=O", "growth": "111%"}
{"smiles": "CCOC(=O)c1c2c(c(C)n1Cc1ccccc1)-c1nc(N)ncc1CC2", "growth": "128%"}
{"smiles": "Clc1ccc(CCC(Cn2ccnc2)Sc2c(Cl)cccc2Cl)cc1", "note": "(configuration not stated)", "growth": "102%"}
{"smiles": "CN1COc2ccc3ccccc3c2C1", "growth": "98.6%"}
{"smiles": "O=C(Nc1cccc([N+](=O)[O-])c1)c1cccc(C(=O)Nc2cccc([N+](=O)[O-])c2)c1", "growth": "77.2%"}
{"smiles": "ClC1C2CC(c3ccccc32)C1Cl", "note": "(configuration not stated)", "growth": "108%"}
{"smiles": "NC(=Nc1ccccc1)SCCCCSC(N)=Nc1ccccc1", "growth": "96.7%"}
{"smiles": "CC12CCC3C(CCC4CC(=O)/C(=C\\O)CC43C)C1CCC(=O)O2", "note": "(configuration not stated)", "growth": "114%"}
{"smiles": "Cc1cc(CC(=O)O)n(C)c1C(=O)c1ccc(Cl)cc1", "growth": "122%"}
{"smiles": "CCN(CC)CCCCNc1c2ccccc2[n+](C)c2c1[nH]c1ccccc12", "growth": "-90.4% (active)"}
{"smiles": "CCN1C2=C(SC(=S)C1=C1SC(C(=O)OC)=C(C(=O)OC)S1)SC(=Nc1ccc(OC)cc1)C2=O", "growth": "-55% (active)"}
{"smiles": "CN(CC(=O)Nc1nc2ccccc2[nH]1)S(=O)(=O)c1ccc(Cl)cc1", "growth": "121%"}
{"smiles": "CCOC(=O)C(Cc1ccccc1)(C(=O)OCC)C(Br)C(=O)c1ccccc1", "note": "(configuration not stated)", "growth": "91%"}
{"smiles": "Cc1ccccc1NC(=O)c1cc2ccccc2cc1O", "growth": "38.6%"}
{"tested_on": "SK-MEL-2 melanoma", "test": "NCI-60 one-dose screen, 48 h (100 = growth as untreated, 0 = no growth, -100 = all killed)", "settings": "10 µM unless noted"}
{"smiles": "Cn1[nH]cc(/C=N/C(N)=O)c1=O", "growth": "109%"}
{"smiles": "Nc1ccc2c(c1)/C(=N/O)c1cc([N+](=O)[O-])ccc1-2", "growth": "96.9%"}
{"smiles": "CC(=O)n1c2ccccc2c2ccccc21", "growth": "123%"}
{"smiles": "Fc1ccc(-c2nnc(/C=C/c3cn(-c4ccccc4)nc3-c3ccccc3)o2)cc1", "growth": "103%"}
{"smiles": "COc1cc(/C=C/C(=O)c2ccc(F)cc2)ccc1OCCCCCOc1cc2c(cc1OC)C(=O)N1CCCC1C=N2", "note": "(configuration not stated)", "growth": "-18% (active)"}
{"smiles": "O=C(Nc1nc(-c2ccccc2)cs1)c1cc(O)c(O)c(O)c1", "growth": "56.8%"}
{"smiles": "O=C1/C(=C/c2ccc3cccc(Cl)c3n2)SC(=S)N1CCc1ccc(O)cc1", "growth": "101%"}
{"smiles": "Nc1ncc(-c2cnn(C3CCNCC3)c2)cc1-c1nc2cc(Cl)ccc2o1", "growth": "-90.8% (active)"}
{"smiles": "O=C(NCCc1ccccc1)C1CCC(=O)N1Cc1ccc(Br)cc1", "note": "(configuration not stated)", "growth": "96.1%"}
{"smiles": "Cn1c(=O)c2c(nc(Br)n2CCC(=O)Nc2ccc(F)cc2)n(C)c1=O", "growth": "100%"}
{"smiles": "Cc1cc(C(C)(C)C)cc(C)c1CC1=NCCN1", "growth": "113%"}
{"smiles": "CCOc1cc(C(C)(C)C)ccc1C1=N[C@H](c2ccc(Cl)cc2)[C@H](c2ccc(Cl)cc2)N1C(=O)N1CCN(CC#Cc2cccc3c2CN([C@@H]2CCC(=O)NC2=O)C3=O)CC1", "growth": "44.9%"}
{"smiles": "NC(=O)c1ncn([C@@H]2O[C@H](CO)[C@@H](O)[C@H]2O)n1", "growth": "103%"}
{"smiles": "CCCCC1Nc2nc(SC)n(C)c(=O)c2CN(Cc2ccccc2)C1=O", "note": "(configuration not stated)", "growth": "90%"}
{"smiles": "Cc1c(C)c(N2C(=O)C=CC2=O)c(C)c(C)c1N1C(=O)C=CC1=O", "growth": "109%"}
{"smiles": "c1ccc2cc(C[n+]3ccn(CCCCCCCn4cc[n+](Cc5ccc6ccccc6c5)c4)c3)ccc2c1", "growth": "23.4%"}
{"smiles": "Cc1c(NCc2nnc3n(Cc4ccccc4)c(=O)c4c5c(sc4n23)CCCC5)c(=O)n(-c2ccccc2)n1C", "growth": "97.1%"}
{"smiles": "N#CCNc1ccccc1N", "growth": "107%"}
{"smiles": "Cc1cc(NC(=O)Nc2cc(Cl)ccc2C)no1", "growth": "116%"}
{"smiles": "COc1cc(C(=O)/C=C/c2cccnc2Nc2ccccc2)cc(OC)c1OC", "growth": "-56.5% (active)"}
{"smiles": "O=[N+]([O-])c1cnc(Sc2ccncn2)c([N+](=O)[O-])c1", "growth": "110%"}
{"smiles": "O=C(Nc1cccc2ccccc12)c1cc2c(cc1Br)OCO2", "growth": "130%"}
{"smiles": "CCCCCCCCCCC[C@@H](C[C@H]1OC(=O)[C@H]1CCCCCC)OC(=O)[C@@H](CC(C)C)NC=O", "growth": "55.9%"}
{"smiles": "CCOC(=O)c1c2c(c(C)n1Cc1ccccc1)-c1nc(N)ncc1CC2", "growth": "125%"}
{"smiles": "Clc1ccc(CCC(Cn2ccnc2)Sc2c(Cl)cccc2Cl)cc1", "note": "(configuration not stated)", "growth": "72.8%"}
{"smiles": "CN1COc2ccc3ccccc3c2C1", "growth": "93.2%"}
{"smiles": "O=C(Nc1cccc([N+](=O)[O-])c1)c1cccc(C(=O)Nc2cccc([N+](=O)[O-])c2)c1", "growth": "63.7%"}
{"smiles": "ClC1C2CC(c3ccccc32)C1Cl", "note": "(configuration not stated)", "growth": "104%"}
{"smiles": "O=C1c2ccccc2-c2c1nc1ccccc1[n+]2[O-]", "growth": "107%"}
{"smiles": "NC(=Nc1ccccc1)SCCCCSC(N)=Nc1ccccc1", "growth": "98.5%"}
{"smiles": "CC12CCC3C(CCC4CC(=O)/C(=C\\O)CC43C)C1CCC(=O)O2", "note": "(configuration not stated)", "growth": "121%"}
{"smiles": "Cc1cc(CC(=O)O)n(C)c1C(=O)c1ccc(Cl)cc1", "growth": "115%"}
{"smiles": "CCN(CC)CCCCNc1c2ccccc2[n+](C)c2c1[nH]c1ccccc12", "growth": "-90.7% (active)"}
{"smiles": "CCN1C2=C(SC(=S)C1=C1SC(C(=O)OC)=C(C(=O)OC)S1)SC(=Nc1ccc(OC)cc1)C2=O", "growth": "-5.85% (active)"}
{"smiles": "CN(CC(=O)Nc1nc2ccccc2[nH]1)S(=O)(=O)c1ccc(Cl)cc1", "growth": "53.7%"}
{"smiles": "CCOC(=O)C(Cc1ccccc1)(C(=O)OCC)C(Br)C(=O)c1ccccc1", "note": "(configuration not stated)", "growth": "83.5%"}
